For assay [1], the system named is Human papillomavirus type 1a protein E7 (residues 44-93). Kind of assay: HPV1a E7 fragment binders on microarrays, primary screen, biochemical, small-molecule microarray, residues 44-93, 635 nm fluorescence (AID 1108).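 Also: E7 fragment applied at 1 µg/mL in TBST for 1 h at 4 C; score combines spot fluorescence with its signal to noise ratio.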 The following applies: small-molecule microarray binding, fluorescence 635 nm; higher = more signal.
A short description of assay [2]: modulators of HCV replicon luciferase signal, primary screen, HCV replication inhibitor project, Huh7 cells, luciferase reporter (AID 1109).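 Also: huh7 hepatoma cells harbouring a luciferase neomycin HCV replicon reporter; luciferase luminescence as measure of HCV replicon replication; test concentration not given here.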 The following applies: 48 h, higher = more signal.
The target in assay [3] is Left-right determination factor 2 (Homo sapiens) (UniProt O00292). The experiment in a line: LEFTY2 binders on small-molecule microarrays, primary screen, biochemical, small-molecule microarray, 635 nm fluorescence scan (AID 1110). Particulars: LEFTY2 binding, higher = more signal.
Assay [4] has as its target Calmodulin-1 (Homo sapiens) (UniProt P0DP23). Kind of assay: CALM1 binders on microarrays, EGTA buffer, profiling panel, biochemical, small-molecule microarray, Cy5-labelled CALM1 (AID 1111).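 Also: labelled calmodulin applied in Tris saline Tween buffer holding calcium plus EGTA and DTT.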 Particulars: Cy5-CALM1 binding fluorescence, higher = more signal.
Assay [5] has the same target. Kind of assay: calcium-bound CALM1 binders on microarrays, profiling panel, artefact control for SMM control-protein annotation, biochemical, small-molecule microarray, Cy5-labelled CALM1, plus calcium (AID 1112).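 Also: score merges spot fluorescence with signal to noise from triplicate slides.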 The following applies: Cy5-CALM1 binding fluorescence, higher = more signal.
A short description of assay [6]: small-molecule microarray binders of probe aWnt5a, primary screen, biochemical, biotinylated probe, 635/667 nm fluorescence (AID 1113).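 Also: score merges 667 nm fluorescence intensity with signal-to-noise per printed feature.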 The following applies: higher = more signal.
Assay [7] in a line: small-molecule microarray binders of probe aShh, primary screen, biochemical, biotinylated probe, 635/667 nm fluorescence (AID 1114).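 Also: probe is biotin-labelled aShh protein from a stem cell growth factor screen; measures binding of labelled protein to compounds printed on the slide; score merges feature fluorescence at 667 nm with signal-to-noise.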 The following applies: higher = more signal.
A short description of assay [8]: small-molecule microarray binders of probe aNog, primary screen, biochemical, biotinylated probe, 635/667 nm fluorescence (AID 1115).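 Also: probe is biotinylated aNog protein used at 0.15 µg/mL for 1 h at 4 C; z-score combines 667 nm fluorescence of each spot with its signal to noise.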 Particulars: higher = more signal.
The target in assay [9] is Torsin-1A-interacting protein 1 (Homo sapiens) (UniProt Q5JTV8). The experiment in a line: LAP1 binders from COS7 cell lysate, primary screen, small-molecule microarray, 635/667 nm fluorescence (AID 1116). Particulars: COS7-hLAP1 lysate binding, 635 nm fluorescence, higher = more signal.
For assay [10], the target named is Alpha-bungarotoxin (Bungarus multicinctus) (UniProt P60615). Kind of assay: alpha-bungarotoxin binders on microarray, profiling panel, artefact control for SMM control protein annotation, biochemical, small-molecule microarray, Alexa647 label, 635/667 nm fluorescence (AID 1117). Particulars: alpha-BTX-A647 binding fluorescence, higher = more signal.
Chain of Alpha-bungarotoxin (Bungarus multicinctus) (P60615 whole entry, looked up): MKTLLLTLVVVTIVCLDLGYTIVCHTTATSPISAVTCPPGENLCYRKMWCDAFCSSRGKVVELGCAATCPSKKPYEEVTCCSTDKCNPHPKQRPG

Chain of Torsin-1A-interacting protein 1 (Homo sapiens) (Q5JTV8 whole entry, looked up): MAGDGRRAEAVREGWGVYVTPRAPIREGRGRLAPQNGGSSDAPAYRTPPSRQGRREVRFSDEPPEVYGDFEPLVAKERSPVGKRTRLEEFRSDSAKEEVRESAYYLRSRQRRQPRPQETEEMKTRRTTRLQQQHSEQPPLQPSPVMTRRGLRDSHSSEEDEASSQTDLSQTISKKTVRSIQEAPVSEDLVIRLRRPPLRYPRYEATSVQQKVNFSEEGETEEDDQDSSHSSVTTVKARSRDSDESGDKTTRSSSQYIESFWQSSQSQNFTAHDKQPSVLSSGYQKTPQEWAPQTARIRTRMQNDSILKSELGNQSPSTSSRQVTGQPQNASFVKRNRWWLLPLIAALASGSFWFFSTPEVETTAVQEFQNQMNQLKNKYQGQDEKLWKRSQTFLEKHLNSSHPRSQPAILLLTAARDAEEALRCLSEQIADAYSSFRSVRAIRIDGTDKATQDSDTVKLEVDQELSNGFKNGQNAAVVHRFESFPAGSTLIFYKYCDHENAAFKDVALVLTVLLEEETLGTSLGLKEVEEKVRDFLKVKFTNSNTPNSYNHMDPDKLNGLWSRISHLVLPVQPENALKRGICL
Chain of Left-right determination factor 2 (Homo sapiens) (O00292 whole entry, looked up): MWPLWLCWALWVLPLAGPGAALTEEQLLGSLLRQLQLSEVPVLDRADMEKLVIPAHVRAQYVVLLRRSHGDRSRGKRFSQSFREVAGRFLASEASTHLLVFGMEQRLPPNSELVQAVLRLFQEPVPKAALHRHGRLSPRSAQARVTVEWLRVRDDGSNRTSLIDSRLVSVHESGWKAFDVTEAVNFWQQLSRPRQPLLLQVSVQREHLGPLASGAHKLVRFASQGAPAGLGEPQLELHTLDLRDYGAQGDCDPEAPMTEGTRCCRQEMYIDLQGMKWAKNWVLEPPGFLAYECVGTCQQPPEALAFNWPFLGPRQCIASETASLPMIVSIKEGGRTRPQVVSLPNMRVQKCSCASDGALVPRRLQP

With `C#CCNC(=O)[C@H](Cc1ccccc1)NC(=O)[C@@H](N=[N+]=[N-])C(C)C`, the composite z-score in assay [1] is 0.902; in assay [3], 0.69; in assay [4], 0.222; in assay [5], -0.217; in assay [6], -0.117; in assay [7], -0.262. Also, the composite z-score is 0.221 in assay [8], 0.455 in assay [9] and 0.96 in assay [10]. In addition, the z-score in assay [2] turned out to be 0.965.

As for `C[C@@H](OCc1ccccc1)C1NC(=O)[C@@]23C(=O)N[C@@H](Cc4ccccc4)C2[C@H](C)[C@@]2(C)O[C@H]2C3/C=C/C/C=C\CNC(=O)CNC1=O` (stereo not given in full), the composite z-score in [1] is -0.816; in [3] it was 0.367; in assay [4], -1.15; in assay [5], -1.02; in [6] it was -0.199; in [7], -0.179. Moreover, the composite z-score in assay [8] was -0.323; in [9], -0.143; in assay [10] it was -1.56. The same compound came in with a z-score in [2] of -0.712.

Regarding `CC(C)(C)OC(=O)CC[C@]1(C(=O)O)N=C(c2ccc(OCCCO)cc2)O[C@H]1c1ccccc1`, the composite z-score in assay [1] was 0.138; in assay [3], -0.369; in [4], 0.76; in [5], 1.05; in assay [6], -0.096; in assay [7], -0.0769. Besides, the composite z-score in [8] is -0.172; in assay [9], 0.0522; in assay [10], 0.574. This compound also had a z-score in assay [2] of -0.733.

As to `Cc1ccc(F)cc1S(=O)(=O)N[C@@H]1CCN(Cc2ccc(OC(C)C)cc2)C1`, the composite z-score in assay [1] was -1.22; in [3], 0.2; in assay [4], -0.892; in [5], -1.14; in assay [6] it was -0.103; in assay [7], -0.153. In addition, the values for the composite z-score in assay [8], in assay [9] and in assay [10] were 0.0771, 0.224 and -0.688, respectively. The same compound registered a z-score in assay [2] of -3.58.

Take `COc1cc(OC)c(C(O)C2C=CC3C(=O)N(c4ccccc4)C(=O)C3N2Nc2ccc(C#N)cc2)cc1Br` (stereo not given): the composite z-score in [1] was determined as 1.36; in assay [3], 0.0166; in assay [4] it was 2.19; in [5], 0.992; in [6] it was 0.471; in assay [7] it was 0.196. Further, the composite z-score in assay [8] is 0.81; in assay [9], 2.18; in assay [10], 2.42. In addition, the z-score in [2] is -0.519.

As to `C=C(C(=O)CC[C@H](OC(=O)c1cccnc1)c1ccc(CO)o1)C(C)C`, the composite z-score in [1] was 0.362; in assay [3], 0.584; in assay [4], 0.627; in assay [5], -0.316; in assay [6] it was 0.0973; in assay [7], 0.39. The composite z-score stood at 0.013 in [8], 1.18 in assay [9] and 1.19 in assay [10]. The compound further registered a z-score in [2] of -1.43.

As to `COc1c(C)cc(-c2cc3c(c(Cc4ccccc4)n2)[Si](C(C)C)(C(C)C)OC3)cc1C`, the composite z-score in assay [1] is -0.0363; in [3], 0.265; in [4] it was 0.0153; in assay [5] it was 0.0467; in [6], -0.096; in [7], -0.123. Further, the composite z-score in [8] is -0.393; in assay [9] it was -0.0091; in assay [10], 0.229. In assay [2], this compound gave a z-score of -0.637.

`CCCCC(CC)C(O)C1C=CC2C(=O)N(c3ccccc3)C(=O)C2N1Nc1ccc([N+](=O)[O-])cc1` (stereo not given): the composite z-score is 1.37 in assay [1]; 0.362 in assay [3]; 1.68 in assay [4]; -0.371 in assay [5]; -0.0519 in assay [6]; -0.258 in assay [7]. Besides, the composite z-score in assay [8] was -0.623; in [9], 0.513; in [10], 1.27. Besides, the z-score in [2] is -0.127.

With `COCCOC(=O)N1C(=O)[C@@]2(c3cc(C#Cc4ccc(OC)cc4)ccc31)[C@H](C(=O)N1CCCCCCC1)[C@H]1C(=O)O[C@H](c3ccccc3)[C@H](c3ccccc3)N1[C@@H]2c1ccc(O)cc1`, the composite z-score in [1] was 1.36; in assay [3] it was 0.505; in assay [4], 0.172; in assay [5] it was 0.184; in [6] it was -0.0239; in assay [7] it was 0.603. In addition, the figures for the composite z-score in [8], in [9] and in assay [10] were 1.18, 0.604 and 0.723, respectively. This compound yielded a z-score in assay [2] of -0.949.

Take `COC(=O)C1(Cc2ccccc2)C=C2C(=C(c3ccccc3)C(=O)C2C)CN1` (stereo not given): the composite z-score was -0.964 in [1]; -0.871 in assay [3]; 0.648 in assay [4]; 1.18 in assay [5]; 1.11 in assay [6]; 2.71 in assay [7]. The composite z-score in assay [8] turned out to be 1.05; in assay [9], 1.22; in assay [10] it was 0.0329. The z-score in [2] was -1.53.

`CC(=O)N1Cc2ccccc2C[C@]2(N=C(c3ccc(OCCCO)cc3)O[C@@H]2c2ccccc2)C1=O`: the composite z-score in assay [1] was 1.1; in [3] it was 0.179; in assay [4], 1.01; in assay [5], 0.446; in assay [6], -0.13; in [7] it was 0.163. The composite z-score stood at 0.682 in assay [8], 1.78 in [9] and 1.64 in assay [10]. This compound displayed a z-score in assay [2] of -1.56.

On to `CCOC(=O)C[C@H]1[C@H](OC(=O)c2ccc(-c3ccccc3)cc2)[C@@H](NC(=O)c2ccc3ccccc3c2)c2cc(OCCCO)ccc2N1C(=O)c1ccc2ccccc2n1`, for which the composite z-score in [1] is 1.18; in assay [3], 0.249; in [4], 1.31; in [5] it was 0.593; in assay [6] it was -0.0445; in assay [7], -0.112. Also, the values for the composite z-score in [8], in assay [9] and in assay [10] were -0.324, 0.639 and 0.0804, respectively. In addition, the z-score in assay [2] is -1.07.

Regarding `COC(=O)[C@@]1(Cc2ccccc2)[C@H]2c3cc(C(=O)N4CCCC4)n(Cc4cc(F)cc5c4OCOC5)c3C[C@H]2CN1C(=O)c1ccccc1`, the composite z-score was 0.0951 in assay [1]; -0.655 in assay [3]; 1.08 in assay [4]; 0.641 in assay [5]; 0.14 in assay [6]; 0.688 in [7]. For the same compound, the composite z-score in [8] worked out at 1.93; in assay [9], 1.74; in assay [10] it was 0.468. Also, the z-score in [2] was -0.592.
